78 sequences from the supplement of paper PMC3724861 can be followed below.

The sample as a whole holds a higher share of hits than the screen did. The hit rate among all sequences tested is not known here. A number with no mark means an inactive call.

This test concerns T1, Caupolican (Caup) homeodomain DNA-binding domain.
T1 sequence: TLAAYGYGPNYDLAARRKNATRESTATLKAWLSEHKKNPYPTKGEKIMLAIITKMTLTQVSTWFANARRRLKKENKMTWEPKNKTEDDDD
The experiment in a line: PBM E-score (8-mer, recovered from the published 9-mer minima) (E-score (dimensionless, -0.5 to 0.5)); Drosophila protein; higher = stronger relative binding preference, active = 0.31 or more. The procedure: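 Protein binding microarray (PBM): in vitro transcribed/translated Caupolican (Caup) homeodomain DNA-binding domain (residues 214-303) applied at 100 nM to a universal 8-mer PBM array (Agilent AMADID 015681). The 8-mer enrichment score (E-score, range -0.5 to 0.5) was computed, and each 9-mer score is the minimum E-score of its two constituent 8-mers. The E-score is the same for a 9-mer and its reverse complement; 0.31 is the stated binding threshold.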
For the sequence ACATGTAT, the “PBM E-score” value was 0.469 (active).

Turning to CAAGTGGG, the “PBM E-score” value was -0.0243.

For ACGGGTTC, the “PBM E-score” value was -0.0477.

As to GAAGAGGA, the “PBM E-score” value is -0.161.

In the case of CACGGGAA, the “PBM E-score” value was -0.0415.

With CACGTAAG, the “PBM E-score” value is 0.0839.

Consider GGTGTCAA, for which the “PBM E-score” value was 0.197.

On to CACATGGC, for which the “PBM E-score” value was -0.0837.

For ACACCGTC, the “PBM E-score” value was 0.0118.

As to CTACTACA, the “PBM E-score” value was 0.305.

Turning to TGTAGACA, the “PBM E-score” value was ≥ 0.313 (active).

As to AGTTCTGG, the “PBM E-score” value was -0.0428.

As for CCGACAAC, the “PBM E-score” value was 0.198.

Regarding GGTACAAA, the “PBM E-score” value is 0.256.

Turning to CTACACAC, the “PBM E-score” value is 0.175.

With GCATGTCC, the “PBM E-score” value is 0.31 (active).

Turning to CACACGTG, the “PBM E-score” value is 0.148.

Take AAGAACAC: the “PBM E-score” value is 0.312 (active).

Consider AACGTACC, for which the “PBM E-score” value was 0.0531.

Regarding GTTACATA, the “PBM E-score” value is 0.365 (active).

For AGCGTACC, the “PBM E-score” value was -0.17.

Consider GTGAACAC, for which the “PBM E-score” value is 0.256.

With GAATACAC, the “PBM E-score” value was 0.25.

In the case of CCTTGCTA, the “PBM E-score” value was 0.0673.

As for CATATCTC, the “PBM E-score” value was 0.0782.

On to GTGTTAAA, for which the “PBM E-score” value was 0.246.

ACAGTACG: the “PBM E-score” value was 0.0926.

As for ACGTTGTA, the “PBM E-score” value is 0.291.

Take CGCATGTA: the “PBM E-score” value is 0.352 (active).

On to CTTATTAC, for which the “PBM E-score” value was 0.0885.

With TCCGAGGA, the “PBM E-score” value is -0.0519.

Consider AGCACTGA, for which the “PBM E-score” value is -0.0101.

In the case of AGATGTAA, the “PBM E-score” value was 0.336 (active).

CGATGCTC: the “PBM E-score” value was -0.13.

Turning to ATCAACAG, the “PBM E-score” value is 0.109.

Consider AACAACGC, for which the “PBM E-score” value is 0.182.

With CTCTAGGC, the “PBM E-score” value is -0.16.

Turning to AACGCTGG, the “PBM E-score” value was -0.0926.

Consider ACACGGAT, for which the “PBM E-score” value is 0.339 (active).

With ACATATTA, the “PBM E-score” value is 0.33 (active).

For GCGATACA, the “PBM E-score” value is 0.217.

Regarding GATTGACA, the “PBM E-score” value was 0.276.

Regarding AGAACATG, the “PBM E-score” value is 0.406 (active).

Turning to AAGCTCCT, the “PBM E-score” value was -0.0876.

Take ATCATGGC: the “PBM E-score” value was -0.0613.

With CCCGTTAC, the “PBM E-score” value is 0.0202.

GAGGTTGC: the “PBM E-score” value is -0.184.

ATGGTACC: the “PBM E-score” value is 0.0486.

In the case of GCTGTATA, the “PBM E-score” value is 0.194.

ACCATGTA: the “PBM E-score” value was ≥ 0.422 (active).

AGTGAATG: the “PBM E-score” value is 0.0689.

Consider AGTCTAAG, for which the “PBM E-score” value is 0.0473.

With ATACGAAG, the “PBM E-score” value was 0.0288.

As for CTTGTTCA, the “PBM E-score” value is 0.33 (active).

In the case of ACTACACG, the “PBM E-score” value was ≥ 0.357 (active).

ATGTTATA: the “PBM E-score” value is 0.381 (active).

For GAAGATGC, the “PBM E-score” value is -0.152.

With ACAACAGT, the “PBM E-score” value is 0.205.

Take ACGAGTGC: the “PBM E-score” value is 0.0719.

For ATTTTCCC, the “PBM E-score” value is -0.00887.

GTAGTATA: the “PBM E-score” value was 0.219.

As for TGACATAA, the “PBM E-score” value was 0.311 (active).

Turning to CGTACTGC, the “PBM E-score” value was -0.0592.

As to ATTAGATG, the “PBM E-score” value was 0.235.

In the case of TGTACAAA, the “PBM E-score” value is 0.384 (active).

AAGCATGG: the “PBM E-score” value is 0.00906.

As for CAATTACA, the “PBM E-score” value is 0.334 (active).

For the sequence CCTACAAC, the “PBM E-score” value was 0.21.

In the case of AAGCCAGG, the “PBM E-score” value was -0.171.

On to AGACAACC, for which the “PBM E-score” value was 0.201.

With GAGAGCTC, the “PBM E-score” value was -0.215.

As to AACATCTG, the “PBM E-score” value was 0.22.

Take CTAACATC: the “PBM E-score” value is 0.208.

CGTCTGCC: the “PBM E-score” value was -0.188.

Consider ACAACACT, for which the “PBM E-score” value is 0.326 (active).

With ATGTGTCA, the “PBM E-score” value is 0.297.

Consider GACACATA, for which the “PBM E-score” value was 0.264.

As to ACATATAC, the “PBM E-score” value is 0.291.
